The values below come from PubChem BioAssay (Tox21).

The nature of assay [1]: qHTS assay for small molecules that induce genotoxicity in human embryonic kidney cells expressing luciferase-tagged ATAD5 (AID 651632). Note: nearly all actives have a fitted effect of over 15% in size. In outline: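 ATAD5-luc HEK293T, 2,000 cells/well; cpd or DMSO pin-transferred; 16 hr, 37C/5% CO2; Amplite 30 min RT; luminescence.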
For orientation: qHTS replaces the single test concentration by a dilution series.

Assay [2] is described as follows: qHTS assay for small molecule disruptors of the mitochondrial membrane potential - cell viability (AID 720634; calls by dose curve;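 note: human HepG2 liver cancer cells; nearly all actives have a fitted effect of over 20% in size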). In outline: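 Cells: HepG2, 2,000/well, attached overnight. Compound 1 hr, 37 C/5% CO2. +m-MPI dye, +CellTiter-Glo 30 min RT. Readout: luminescence (ATP).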
Assay [3] in a line: qHTS assay for small molecule disruptors of the mitochondrial membrane potential (AID 720635). Note: potency is the fitted concentration of half-maximal effect. In outline:
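Mitochondrial membrane potential tracked with Mito-MPS dye, red aggregates (ex 540/em 590 nm) against green monomers (ex 490/em 535 nm). Compound treatment 1 hr at 37C, dye 30 min in HepG2.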

Assay [4] is described as follows: qHTS assay to test for compound auto fluorescence at 535 nm (green) in HepG2 cells (AID 720675).
Assay [5] in a line: qHTS assay to test for compound auto fluorescence at 460 nm (blue) in HEK293 cells (AID 720678). In outline: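 Blue-channel (Ex/Em 405/460 nm) intensity measured in HEK293 cultures after overnight compound exposure at 37C; signal expressed relative to triamterene. Cells plated 2,000 per well in 10% dialyzed FBS medium and allowed 4-5 hr to attach.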
The nature of assay [6]: qHTS assay to test for compound auto fluorescence at 590 nm (red) in HEK293 cells (AID 720679). In outline: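 Red-channel autofluorescence (Ex/Em 540/590 nm; Rose Bengal sodium reference) was measured after overnight 37C, 5% CO2 exposure of attached HEK293 cells, 2,000 per well in medium with 10% dialyzed FBS.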
Assay [7] in a line: qHTS assay to test for compound auto fluorescence at 535 nm (green) in HEK293 cells (AID 720680).
Assay [8] in a line: qHTS assay to test for compound auto fluorescence at 460 nm (blue) in HEK293 cell free culture (AID 720681). In outline: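 Blue fluorescence (Ex 405/Em 460 nm, triamterene-equivalent) was read immediately after pin transfer of compound or DMSO into medium (DMEM, 10% FBS) without cells.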
A short description of assay [9]: qHTS assay to test for compound auto fluorescence at 535 nm (green) in HEK293 cell free culture (AID 720682). The method in brief: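 Read-out: 485/535 nm fluorescence intensity, calibrated against fluorescein. Medium only (DMEM + 10% FBS, no cells); test compound or DMSO vehicle added by pintool before plate reading.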
Assay [10] can be described thus: qHTS assay to test for compound auto fluorescence at 590 nm (red) in HEK293 cell free culture (AID 720683). In outline:
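Red-channel autofluorescence of compounds in culture medium (DMEM, 10% FBS), no cells, measured at 540/590 nm. Rose Bengal sodium is the reference fluorophore for equivalence.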

The nature of assay [11]: qHTS assay to test for compound auto fluorescence at 590 nm (red) in HepG2 cell free culture (AID 720684). In outline:
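Plate contents were MEM with 10% FBS plus test compound or DMSO, no cells. Fluorescence was recorded with 540 nm excitation and 590 nm emission.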

Assay [12] is described as follows: qHTS assay to test for compound auto fluorescence at 460 nm (blue) in HepG2 cell free culture (AID 720685). The method in brief:
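Compound (23 nL) or DMSO pinned into cell-free MEM with 10% FBS; blue fluorescence read at 405/460 nm excitation/emission, expressed as auto-fluorescence equivalency to triamterene.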

Assay [13] in a line: qHTS assay to test for compound auto fluorescence at 535 nm (green) in HepG2 cell free culture (AID 720686).
Assay [14] is described as follows: qHTS assay to test for compound auto fluorescence at 460 nm (blue) in HepG2 cells (AID 720687). The method in brief: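 Blue-channel autofluorescence (Ex/Em 405/460 nm, triamterene-equivalent) was measured after 1 hr compound exposure at 37 C, 5% CO2. Cells were HepG2, plated overnight at 37 C in MEM plus 10% FBS.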
Assay [15] can be described thus: qHTS assay to test for compound auto fluorescence at 590 nm (red) in HepG2 cells (AID 720674). The method in brief: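 1 hr compound incubation on HepG2 cells, 37 C, 5% CO2; plate read ex 540 nm / em 590 nm; intensities reported as Rose Bengal sodium equivalents.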
For assay [16], the target named is Glucocorticoid receptor (Homo sapiens) (UniProt P04150). Nature of the assay: qHTS assay to identify small molecule agonists of the glucocorticoid receptor (GR) signaling pathway (AID 720691; active = well fitted activation curve with a large enough effect in the signal ratio in the repeat runs, not every such curve was filed as active; the % refers to the signal ratio). Conditions: GR-bla HeLa, beta-lactamase reporter ratio, 18 h; activation: at 62.4 µM (top of the series). The method in brief:
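Fluorescence intensity from LiveBLAzer B/G FRET substrate (2 h, room temperature) reports beta-lactamase expression driven by the glucocorticoid response element in GR-bla HeLa cells after 18 h compound exposure at 37 C.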

Assay [17] in a line: qHTS assay for small molecules that induce genotoxicity in human embryonic kidney cells expressing luciferase-tagged ATAD5 - cell viability (AID 651634; calls by dose curve; note: nearly all actives have a fitted effect of over 25% in size). In outline:
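Fluorescence from CellTiter-Fluor, reporting protease activity within live cells, served as the viability read-out. HEK293T cells carrying luciferase-tagged ATAD5 had been treated with compound for 15.5 hr at 37C.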

The target of assay [18] is Glucocorticoid receptor (Homo sapiens) (UniProt P04150). In words: qHTS assay to identify small molecule antagonists of the glucocorticoid receptor (GR) signaling pathway (AID 720692; active = well fitted inhibition curve with a large enough effect in the signal ratio in the repeat runs, not every such curve was filed as active; the % refers to the signal ratio). The method in brief: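 HeLa GR-bla cells; cmpd + dex 5 nM final, 18 h 37 C; LiveBLAzer B/G FRET substrate 2 h RT; fluorescence intensity read. Antagonist mode, qHTS.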

SMILES strings stand for the structures. Values without a mark were called inactive. Results filed as inconclusive are left out. Active and inactive are the calls of the source. Unless noted, calls come from the whole dose curve; as a rule, active = well fitted curve in the direction sought with a large enough effect in the repeat runs; inconclusive = weak or mixed curves; inactive = no such curve, though single readings can be large; an effect the other way counts as inactive or inconclusive.

Sequence of Glucocorticoid receptor (Homo sapiens) (P04150 whole entry, looked up): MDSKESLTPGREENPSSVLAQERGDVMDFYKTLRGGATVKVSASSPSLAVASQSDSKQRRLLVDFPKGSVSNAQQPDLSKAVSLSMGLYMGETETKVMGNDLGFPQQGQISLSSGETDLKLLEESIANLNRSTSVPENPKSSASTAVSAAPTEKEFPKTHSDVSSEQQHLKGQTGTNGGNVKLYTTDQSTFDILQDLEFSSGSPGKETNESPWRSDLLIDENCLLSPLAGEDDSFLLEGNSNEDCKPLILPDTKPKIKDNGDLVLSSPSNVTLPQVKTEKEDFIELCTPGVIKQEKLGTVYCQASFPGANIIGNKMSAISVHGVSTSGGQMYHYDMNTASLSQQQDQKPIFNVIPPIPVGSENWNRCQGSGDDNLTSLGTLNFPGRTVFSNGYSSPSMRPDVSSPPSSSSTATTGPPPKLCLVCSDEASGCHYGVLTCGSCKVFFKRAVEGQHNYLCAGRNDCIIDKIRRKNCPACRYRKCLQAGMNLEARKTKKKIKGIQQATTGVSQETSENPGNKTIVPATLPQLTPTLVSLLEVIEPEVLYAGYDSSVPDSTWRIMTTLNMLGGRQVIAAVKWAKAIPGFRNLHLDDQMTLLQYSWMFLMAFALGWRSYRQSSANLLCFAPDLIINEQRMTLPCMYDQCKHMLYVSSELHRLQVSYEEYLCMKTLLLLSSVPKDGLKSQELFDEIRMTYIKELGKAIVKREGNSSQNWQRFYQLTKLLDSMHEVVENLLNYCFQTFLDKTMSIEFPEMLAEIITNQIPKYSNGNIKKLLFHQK

With `CC(C)c1ccc(O)c(C(C)C)c1`, the Potency result in assay [1], in [2], in assay [4], in assay [5], in assay [6] and in assay [7] was “inactive” each time. The Potency entry in assay [8], in assay [9], in assay [10], in assay [11], in assay [12] and in assay [13] was “inactive” throughout. Also, the Potency entry in [14] is “inactive”. Also, the Potency in assay [3] was 15.4 µM (active).

`CC=O`: the Potency result in assay [1], in assay [15], in assay [4], in assay [5], in [6] and in assay [7] was “inactive” each time. Besides, the Potency result in assay [8], in [9], in assay [10], in [11], in [12] and in assay [13] was “inactive” each time. In addition, the Potency result in [14] was “inactive”.

In the case of `Cc1occc1SSc1ccoc1C`, the Potency entry in [1], in [3], in assay [15], in [4], in assay [5] and in [6] was “inactive” each time. In addition, the Potency entry in assay [7], in assay [8], in [9], in assay [10], in [11] and in assay [12] was “inactive” in each case. For the same molecule, the Potency entry in assay [13], in assay [14] and in assay [16] was “inactive” each time.

Consider `CN(C)c1ccc(N=NS(=O)(=O)O)cc1`, for which the Potency entry in assay [1], in assay [15], in [4], in assay [5], in assay [7] and in [8] was “inactive” in each case. Further, the Potency entry in assay [9], in assay [10], in assay [11], in [12], in assay [13] and in assay [14] was “inactive” each time. The Potency entry in assay [16] is “inactive”. For the same molecule, the Potency in [3] is 2.17 µM (active).

Consider `CC(C(O)c1ccccc1)N(C)CCOC(c1ccccc1)c1ccccc1` (centres undefined), for which the Potency entry in [1], in [17], in [15], in assay [4], in assay [5] and in assay [7] was “inactive” throughout. For the same molecule, the Potency result in assay [8], in assay [9], in assay [10], in assay [11], in assay [12] and in assay [13] was “inactive” throughout. In addition, the Potency entry in assay [14] and in assay [16] was “inactive” each time.

Turning to `CC1=C(/C=C/C(C)=C/C=C/C(C)=C\C=O)C(C)(C)CCC1`, the Potency result in assay [2], in [15], in assay [4], in assay [5], in assay [6] and in assay [7] was “inactive” throughout. Also, the Potency entry in [8], in assay [9], in assay [10], in [11], in assay [12] and in assay [13] was “inactive” in each case. For the same molecule, the Potency entry in [14] was “inactive”. Besides, the Potency in assay [3] is 57.9 µM (active).

In the case of `NC1(c2ccc(-c3nc4ccn5c(=O)[nH]nc5c4cc3-c3ccccc3)cc2)CCC1`, the Potency result in assay [1], in assay [2], in [4], in assay [5], in assay [6] and in assay [7] was “inactive” throughout. Besides, the Potency entry in assay [8], in assay [9], in [10], in assay [11], in assay [12] and in [13] was “inactive” in each case. In addition, the Potency result in assay [14] and in assay [16] was “inactive” in each case. Besides, the Potency in assay [3] was 13.3 µM (active).

Turning to `O=Cc1ccc(F)cc1`, the Potency result in assay [1], in assay [17], in assay [4], in [5], in assay [6] and in assay [7] was “inactive” each time. The Potency result in [8], in [9], in [10], in assay [11], in assay [12] and in assay [13] was “inactive” in each case. Also, the Potency entry in assay [14], in [16] and in assay [18] was “inactive” each time.
